Results from PubChem BioAssay (NCATS).
Inconclusive results are not listed. Activity calls are given as the source filed them. Unless noted, calls come from the whole dose curve; as a rule, active = well fitted curve in the direction sought with a large enough effect; inconclusive = small, poorly fitted or top-dose-only effect, or another doubt; inactive = no such curve, though single readings can be large; an effect the other way counts as inactive or inconclusive.

Key:
[1] = Nrf2 qHTS screen for inhibitors: Validation (AID 493153; active = well fitted inhibition curve with a large enough effect in the main read-out, with a control signal flat, not every such curve was filed as active); conditions: Potency: luciferase luminescence; viability change: measured here: cytotoxicity max response
In short: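 Concentration-response test in A549 ARE_Fluc reporter cells (5% FBS OPTI-MEM), compound exposure 18-24 h at 37°C, 5% CO2. Cell viability measured first by CellTiter-Fluor fluorescence; ARE-driven luciferase luminescence then measured as Nrf2 activity.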

[2] = qHTS for Inhibitors of Cell Surface uPA Generation: Validation Assay (AID 493164);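 note: RAW 264.7 macrophage cells exposed to compound for 18 h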
In short: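 Compounds are titrated over seven points (2.45 nM–38.3 uM final) onto pre-plated RAW 264.7 cells and incubated for 18 h. Retained intracellular ATP, measured with ATP-Lite, indicates blocked lethal factor entry.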

[3] = target: Galactokinase (Homo sapiens) (UniProt P51570); test: qHTS Validation Assay for Inhibitors of Human Galactokinase (GALK) (AID 493189)
Galactokinase (Homo sapiens), sequence (P51570 whole entry, looked up): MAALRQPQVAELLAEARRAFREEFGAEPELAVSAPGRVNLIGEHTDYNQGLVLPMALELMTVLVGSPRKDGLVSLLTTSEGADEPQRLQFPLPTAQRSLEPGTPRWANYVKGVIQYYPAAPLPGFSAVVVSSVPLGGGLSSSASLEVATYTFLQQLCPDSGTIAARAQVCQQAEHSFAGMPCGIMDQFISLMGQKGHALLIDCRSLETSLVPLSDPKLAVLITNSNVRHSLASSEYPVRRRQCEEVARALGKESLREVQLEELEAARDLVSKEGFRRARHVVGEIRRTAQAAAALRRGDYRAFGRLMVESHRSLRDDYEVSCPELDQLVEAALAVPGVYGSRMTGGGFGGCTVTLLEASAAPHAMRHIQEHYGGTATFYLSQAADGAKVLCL
In short: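 Enzyme activity is inferred from ATP consumption: human GALK phosphorylates galactose (100 uM) using 35 uM ATP for 1 h at room temperature, and luciferase-based Kinase-Glo Plus reports unconsumed ATP.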

[4] = Validation screen for small molecules that induce DNA re-replication in SW480 colon adenocarcinoma cells (AID 504364)
In short: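 Read-out: total Hoechst intensity of nuclei by fluorescence scanning imager; hits raise the fraction of nuclei with elevated DNA content. Cells received compound for 48 hr at 37 C before a 40 min stain.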

[5] = target: Peptidyl-prolyl cis-trans isomerase NIMA-interacting 1 (Homo sapiens) (UniProt Q13526); test: qHTS Validation Assay to Find Inhibitors of Pin1 (AID 504536; active = well fitted inhibition curve with a large enough effect in the polarisation, with a control signal flat, not every such curve was filed as active; the % refers to the polarisation; note: potency is the fitted concentration of half-maximal effect)
Peptidyl-prolyl cis-trans isomerase NIMA-interacting 1 (Homo sapiens), sequence (Q13526 whole entry, looked up): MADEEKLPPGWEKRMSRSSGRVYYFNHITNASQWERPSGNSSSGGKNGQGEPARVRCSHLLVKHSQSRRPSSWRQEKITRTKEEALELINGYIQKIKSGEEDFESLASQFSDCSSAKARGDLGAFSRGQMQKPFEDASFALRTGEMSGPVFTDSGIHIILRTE
In short: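 Fluorescence polarization competition: compounds (titration) displace HiFluor-488-labeled Pin1-1b peptide from Pin1 (0.3 uM final) in pH 7.5 HEPES buffer with DTT, 10 min at room temperature; %Activity normalized to no-enzyme wells, curves fitted.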

[6] = target: Phosphoglycerate kinase, glycosomal (Trypanosoma brucei brucei) (UniProt P07378); test: qHTS Validation Assay to Find Inhibitors of Phosphoglycerate Kinase (AID 504547)
Phosphoglycerate kinase, glycosomal (Trypanosoma brucei brucei), sequence (P07378 whole entry, looked up): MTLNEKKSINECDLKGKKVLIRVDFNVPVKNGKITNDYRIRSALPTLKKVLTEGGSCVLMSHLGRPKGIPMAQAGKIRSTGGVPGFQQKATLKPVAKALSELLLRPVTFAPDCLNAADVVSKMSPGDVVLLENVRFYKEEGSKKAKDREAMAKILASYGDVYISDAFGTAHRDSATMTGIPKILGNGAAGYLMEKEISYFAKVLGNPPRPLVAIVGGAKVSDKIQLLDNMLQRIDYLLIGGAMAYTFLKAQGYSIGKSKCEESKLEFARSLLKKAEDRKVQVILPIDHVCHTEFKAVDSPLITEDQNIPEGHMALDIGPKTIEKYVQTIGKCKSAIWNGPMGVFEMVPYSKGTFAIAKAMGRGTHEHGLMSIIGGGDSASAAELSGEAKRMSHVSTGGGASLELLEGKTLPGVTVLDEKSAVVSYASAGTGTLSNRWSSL
In short: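 Compounds are pinned into the substrate/PGK mixture, and GAPDH (100nM final) is added to start the reaction by producing 1,3-BPG. After 60 minutes at room temperature, Kinase-Glo Plus is added and luminescence is measured 10 minutes later.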

[7] = target: phosphoglycerate mutase (Leishmania major) (UniProt Q4Q090); test: qHTS Validation Assay to Find Inhibitors of Phosphoglycerate Mutase (AID 504548); conditions: Potency: inhibition qHTS; note: series mostly up to about 58 µM
phosphoglycerate mutase (Leishmania major), sequence (Q4Q090 1-553): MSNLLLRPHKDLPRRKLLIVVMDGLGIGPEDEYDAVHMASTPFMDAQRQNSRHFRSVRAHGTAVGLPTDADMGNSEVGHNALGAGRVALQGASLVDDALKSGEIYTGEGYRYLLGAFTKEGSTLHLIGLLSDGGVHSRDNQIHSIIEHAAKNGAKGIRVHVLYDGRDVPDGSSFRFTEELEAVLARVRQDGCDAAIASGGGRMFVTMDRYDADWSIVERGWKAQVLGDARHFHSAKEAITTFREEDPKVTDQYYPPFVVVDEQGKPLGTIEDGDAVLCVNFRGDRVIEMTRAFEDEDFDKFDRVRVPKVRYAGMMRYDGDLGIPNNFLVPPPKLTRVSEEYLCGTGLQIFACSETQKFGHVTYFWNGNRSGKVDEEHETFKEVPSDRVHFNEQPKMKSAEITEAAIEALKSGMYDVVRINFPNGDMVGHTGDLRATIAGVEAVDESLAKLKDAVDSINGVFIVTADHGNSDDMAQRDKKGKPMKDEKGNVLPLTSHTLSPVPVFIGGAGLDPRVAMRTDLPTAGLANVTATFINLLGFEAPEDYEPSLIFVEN
In short: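 Lm PGAM at 1.25 nM final with substrate in 100 mM TEA pH 7.6, 5 mM MgCl2, 0.01% Tween-20; 45 min at room temperature. Kinase-GloPlus added, 10 min, end-point luminescence read.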

[8] = target: Ubiquitin carboxyl-terminal hydrolase 1 (Homo sapiens) (UniProt O94782); test: Inhibitors of USP1/UAF1: Pilot qHTS (AID 504865);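 note: rhodamine fluorescence freed from ubiquitin-rhodamine substrate followed over time; top concentration of the series differs between compounds; nearly all actives have a fitted effect of over 35% in size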
Ubiquitin carboxyl-terminal hydrolase 1 (Homo sapiens), sequence (O94782 whole entry, looked up): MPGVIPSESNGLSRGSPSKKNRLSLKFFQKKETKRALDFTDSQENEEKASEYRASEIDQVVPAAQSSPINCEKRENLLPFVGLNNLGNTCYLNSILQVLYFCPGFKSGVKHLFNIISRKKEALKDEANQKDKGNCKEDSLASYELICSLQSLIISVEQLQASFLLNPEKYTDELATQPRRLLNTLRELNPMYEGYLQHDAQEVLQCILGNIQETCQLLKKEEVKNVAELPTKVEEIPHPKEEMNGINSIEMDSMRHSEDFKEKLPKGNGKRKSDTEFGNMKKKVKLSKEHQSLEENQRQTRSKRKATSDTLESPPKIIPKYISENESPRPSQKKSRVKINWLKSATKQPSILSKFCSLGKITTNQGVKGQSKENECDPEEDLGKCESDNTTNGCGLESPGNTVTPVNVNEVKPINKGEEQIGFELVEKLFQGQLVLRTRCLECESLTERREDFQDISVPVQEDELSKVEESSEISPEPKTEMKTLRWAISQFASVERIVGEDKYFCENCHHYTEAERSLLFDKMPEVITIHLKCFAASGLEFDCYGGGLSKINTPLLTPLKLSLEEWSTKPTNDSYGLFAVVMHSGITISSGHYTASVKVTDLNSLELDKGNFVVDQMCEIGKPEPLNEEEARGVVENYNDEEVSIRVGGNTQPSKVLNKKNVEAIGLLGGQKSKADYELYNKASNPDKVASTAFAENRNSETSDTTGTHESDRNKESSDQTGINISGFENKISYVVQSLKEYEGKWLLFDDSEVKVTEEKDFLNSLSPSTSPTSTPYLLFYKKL
In short: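 Enzyme-free wells gave the negative control, while test wells held 1nM USP1/UAF1 preincubated with compound for 15 min at room temperature. Ub-Rho at 150nM final started the reaction, and fluorescence at 480/540 nm was recorded kinetically.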

[9] = qHTS for Inhibitors of ATXN expression: Validation of Cytotoxic Assay (AID 588349)
In short: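 Cytotoxicity counter-screen: HEK293 cells exposed to compound titrations, 72 hr, 37 degrees C. Read-out is intracellular ATP (CellTiter Glo luminescence) as a viability measure.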

[10] = qHTS for Inhibitors of ATXN expression: Validation (AID 588378); note: series mostly up to about 57 µM; nearly all actives have a fitted effect of over 75% in size
In short: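 After a 2 h attachment and 24 h compound incubation, HEK293-ATXN2-FFLuc wells are read for fluorescence at 405 nm excitation/525 nm emission as a viability measure, then for Bright-Glo luminescence reflecting ATXN2 expression.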

COC(=O)C(C)(N)Cc1ccc(O)cc1 (stereo unspecified)
inactive: Potency [1] | outcome [2] | Potency [3] | Potency [4] | Potency [5] | Potency [6] | Potency [7] | Potency [8] | Potency [9] | Potency [10]
-3.06%: viability change [1]

O=C(O)[C@H]1NCCC[C@H]1C(=O)O
inactive: Potency [1] | outcome [2] | Potency [3] | Potency [4] | Potency [5] | Potency [6] | Potency [7] | Potency [8] | Potency [9] | Potency [10]
11%: viability change [1]

CCCN(CCc1ccccc1)C1CCc2c(O)cccc2C1 (stereo unspecified)
-8.23%: viability change [1]
inactive: Potency [1] | outcome [2] | Potency [3] | Potency [4] | Potency [5] | Potency [6] | Potency [7] | Potency [8] | Potency [9]

S=C(S)N1CCCC1
-3.57%: viability change [1]
inactive: Potency [1] | outcome [2] | Potency [3] | Potency [4] | Potency [5] | Potency [6] | Potency [7] | Potency [8] | Potency [9] | Potency [10]

CCN(CC)CCOC(=O)c1cc(Cl)c(N)cc1OC
2.46%: viability change [1]
inactive: Potency [1] | outcome [2] | Potency [3] | Potency [4] | Potency [5] | Potency [6] | Potency [7] | Potency [8] | Potency [9] | Potency [10]

OC[C@H]1O[C@@H](n2cnc3cncnc32)[C@H](O)[C@@H]1O
inactive: Potency [1] | outcome [2] | Potency [3] | Potency [4] | Potency [5] | Potency [6] | Potency [7] | Potency [8] | Potency [9]
10.1%: viability change [1]

Fc1ccc(CN(C2=NCCN2)c2c(Cl)cccc2Cl)cc1
inactive: Potency [1] | outcome [2] | Potency [3] | Potency [4] | Potency [5] | Potency [6] | Potency [7] | Potency [8]
-18.2%: viability change [1]

COc1cc(C(O)CO)ccc1O (stereo unspecified)
3.88%: viability change [1]
inactive: Potency [1] | outcome [2] | Potency [3] | Potency [4] | Potency [5] | Potency [6] | Potency [7] | Potency [8] | Potency [9] | Potency [10]

COC1(C2=NCCN2)COc2ccccc2O1 (stereo unspecified)
inactive: Potency [1] | outcome [2] | Potency [3] | Potency [4] | Potency [5] | Potency [6] | Potency [7] | Potency [8] | Potency [9] | Potency [10]
-0.853%: viability change [1]

NC(Cc1cccc(-c2ccccc2CP(=O)(O)O)c1)C(=O)O (stereo unspecified)
0.913%: viability change [1]
inactive: Potency [1] | outcome [2] | Potency [3] | Potency [4] | Potency [5] | Potency [6] | Potency [7] | Potency [8] | Potency [9] | Potency [10]

O=C(O)c1cc(=O)cc(C(=O)O)[nH]1
-5.74%: viability change [1]
inactive: Potency [1] | outcome [2] | Potency [3] | Potency [4] | Potency [5] | Potency [6] | Potency [7] | Potency [8] | Potency [9] | Potency [10]

N[C@@H](Cc1ccc(F)cc1)C(=O)O
inactive: Potency [1] | outcome [2] | Potency [3] | Potency [4] | Potency [5] | Potency [6] | Potency [7] | Potency [8] | Potency [9]
-9.16%: viability change [1]

O=c1ccc2c(OCCCCc3ccccc3)c3ccoc3cc2o1
4.36%: viability change [1]
inactive: Potency [1] | outcome [2] | Potency [3] | Potency [4] | Potency [5] | Potency [6] | Potency [7] | Potency [8] | Potency [9] | Potency [10]

N[C@@H](CCC(=O)N[C@H](CSN=O)C(=O)NCC(=O)O)C(=O)O
inactive: Potency [1] | outcome [2] | Potency [3] | Potency [4] | Potency [5] | Potency [6] | Potency [7] | Potency [8] | Potency [9] | Potency [10]
5.63%: viability change [1]

NCCCCN
-1.47%: viability change [1]
inactive: Potency [1] | outcome [2] | Potency [3] | Potency [4] | Potency [5] | Potency [6] | Potency [7] | Potency [8] | Potency [9]

NC(=O)c1cc[n+](CC2=C(C(=O)O)N3C(=O)[C@@H](NC(=O)[C@@H](c4ccccc4)S(=O)(=O)[O-])[C@H]3SC2)cc1
3.59%: viability change [1]
inactive: Potency [1] | outcome [2] | Potency [3] | Potency [4] | Potency [6] | Potency [7] | Potency [8] | Potency [9] | Potency [10]
active: Potency [5] 9.53 µM

CCCCCCCCCC(=O)NC(CN1CCOCC1)[C@H](O)c1ccccc1 (stereo partly specified)
-4.61%: viability change [1]
inactive: Potency [1] | outcome [2] | Potency [3] | Potency [4] | Potency [5] | Potency [6] | Potency [7] | Potency [8] | Potency [9]

Oc1ccc(Cn2cc[nH]c2=S)cc1
inactive: Potency [1] | outcome [2] | Potency [3] | Potency [4] | Potency [5] | Potency [6] | Potency [7] | Potency [8] | Potency [9]
0.593%: viability change [1]

N=S(=O)(O)Cc1noc2ccccc12
0.163%: viability change [1]
inactive: Potency [1] | outcome [2] | Potency [3] | Potency [4] | Potency [5] | Potency [6] | Potency [7] | Potency [8] | Potency [9] | Potency [10]

NC(N)=N[C@@H](CCC(=O)O)C(=O)O
6.59%: viability change [1]
inactive: Potency [1] | outcome [2] | Potency [3] | Potency [4] | Potency [5] | Potency [6] | Potency [7] | Potency [8] | Potency [9]

N=C(N)c1ccccc1
inactive: Potency [1] | outcome [2] | Potency [3] | Potency [4] | Potency [5] | Potency [6] | Potency [7] | Potency [8] | Potency [9]
6.8%: viability change [1]

OC[C@H]1NC[C@@H](O)[C@@H]1O
4.02%: viability change [1]
inactive: Potency [1] | outcome [2] | Potency [3] | Potency [4] | Potency [5] | Potency [6] | Potency [7] | Potency [8] | Potency [9] | Potency [10]

CN(C)CCC(c1ccc(Br)cc1)c1ccccn1 (stereo unspecified)
3.82%: viability change [1]
inactive: Potency [1] | outcome [2] | Potency [3] | Potency [4] | Potency [5] | Potency [6] | Potency [7] | Potency [8] | Potency [9]

O=C(O)Cc1c[nH]c2ccc(O)cc12
0.136%: viability change [1]
inactive: Potency [1] | outcome [2] | Potency [3] | Potency [4] | Potency [5] | Potency [6] | Potency [7] | Potency [8]
